High-throughput results as filed in PubChem BioAssay.
E coli growth-1 – E. coli V3065 growth inhibition, primary screen, counter-screen for AddAB inhibitor project, absorbance, OD600; actives 0.27% (n = 330,000); inhibition, % at 11.9 µM; 18 h; AID 449728, 2010;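 active = inhibition above the campaign's mean inhibition across all tested compounds plus 3 SD, cut at about 9.9% in these data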;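 also: uninfected addAB+ strain grown without phage in ampicillin broth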
pCIP destab – p/CIP-EGFP fusion destabilizers, primary screen, fluorescence, F442A cells | AID 1984, 2009 | 16 h | decrease of EGFP signal, % at 10 µM | actives 0.01% (n = 290,000);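 active = EGFP signal decrease of at least 30% at 10 µM or well 3 SD below plate mean, unless failing retest; inactive = the rest, including hits failing retest or dose response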
E coli growth-2 – E. coli growth inhibition, primary screen, OD600; Escherichia coli growth, 23 h; hits give low values; OD600 absorbance (concentration not given with the values); actives 0.21% (n = 330,000);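 active = OD600 absorbance below the run mean of sample wells minus 3.6 SD, in any replicate, cut at about 0.56 in these data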
phage Ecoli inh – growth loss of phage-infected E. coli, primary screen, RecBCD inhibitor project, absorbance, with phage, HTS; inhibition, % at 11.9 µM; actives 0.26% (n = 360,000); AID 651602, 2012; in the data active = inhibition above about 11%
AddAB inh – growth inhibition of E. coli expressing H. pylori AddAB, primary screen, AddAB inhibitor project, absorbance. inhibition, % at 11.9 µM. actives 0.29% (n = 330,000); in the data active = inhibition above about 12%
Tat transport – E. coli Tat export inhibitors, primary screen, MC4100, TorA-mCherry reporter, fluorescence, single point; inhibition, % at 10 µM; actives 0.036% (n = 340,000);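 active = mean replicate inhibition at least 50% and at least half of replicates individually reaching 50%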;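 also: exported cargo escapes ClpAP degradation while cytoplasmic cargo is degraded and loses fluorescence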
RecBCD conf – growth loss of phage-infected RecBCD+ E. coli, confirmation, RecBCD inhibitor project, absorbance, E. coli V66, T4 gene 2 phage; E. coli V66 + T4 2- phage, growth OD; shares compounds with phage Ecoli inh; inhibition, % at 11.9 µM; actives 45% (n = 890);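 active = mean inhibition over triplicates exceeding the hit threshold derived in the original primary screen, cut at about 11% in these data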
Ecoli viability – E. coli viability inhibition, counter-screen for RecBCD inhibitor project, absorbance, high throughput; absorbance (OD) growth; shares compounds with phage Ecoli inh; inhibition, % at 11.9 µM; actives 29% (n = 890); in the data active = inhibition above about 20%;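 also: E. coli strain V66 grown with compound alone and no phage infection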
AddAB counter – growth loss of phage-infected AddAB-carrying E. coli, confirmation, counter-screen for RecBCD inhibitor project, absorbance, E. coli V3065, T4 phage; shares compounds with phage Ecoli inh; E. coli expressing H. pylori AddAB + T4 phage, OD growth; gene 2 mutant T4, recBCD-deleted host; inhibition, % at 11.9 µM; actives 45% (n = 890); AID 651984, 2013;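 active = mean inhibition above the solvent-only control wells' mean plus 3 SD, cut at about 22% in these data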;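 also: higher means less bacterial growth from phage killing when AddAB is blocked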
Numbers stand for hits; – = inactive; ? = inconclusive; · = no result given. Compounds with a hit are over-represented: about 0.51% of the library has one in this group of screens.

SMILES	E coli growth-1	pCIP destab	E coli growth-2	phage Ecoli inh	AddAB inh	Tat transport	RecBCD conf	Ecoli viability	AddAB counter
Oc1ccc(/C=N/Nc2ccc(Cl)nn2)c(O)c1O	–	–	·	10.9	–	–	–	–	21.4
CCCC(=O)Nc1cc(=O)n(C)c(=O)n1C	–	–	–	52.9	–	–	–	–	–
Cc1onc(-c2ccccc2Cl)c1C(=O)N1CCc2ccccc21	–	–	–	–	–	–	·	·	·
COc1ccccc1-c1cnc(C(O)c2ccc(CN3CCCCC3)cc2)[nH]1 (stereo unspecified)	·	·	·	–	·	·	·	·	·
Cc1ccc(NC(=S)NC(NC(=O)c2ccco2)C(Cl)(Cl)Cl)cc1 (stereo unspecified)	11.2	–	–	14.3	–	–	–	–	–
O=C(Nc1oc2ccccc2c(=O)c1-c1ccccc1)c1ccco1	·	·	·	–	·	·	·	·	·
O=C(COC(=O)Cc1c[nH]c2ccccc12)Nc1c(Cl)cccc1C(F)(F)F	–	·	–	–	–	–	·	·	·
O=C(NN=Cc1ccc2c(c1)OCO2)C(=O)N1CCCC1	·	·	–	·	·	·	·	·	·
CCCC[n+]1ccn(-c2nc3ccccc3nc2[N-]S(=O)(=O)c2cccs2)c1	–	–	–	97.3	–	–	–	–	–
Nc1nc(=O)n(C2CC(O)C(CO)O2)cc1Cl (stereo unspecified)	·	·	·	11.8	·	·	–	–	38.1
CC1(C(=O)NCc2ccccc2)CSCC(=O)N1Cc1cccc(C(F)(F)F)c1 (stereo unspecified)	·	·	·	–	·	·	·	·	·
O=C(Nc1ccc(OC(F)(F)F)cc1)Nc1cccnc1	–	–	–	–	–	–	·	·	·
O=[N+]([O-])c1cc2c(ccc3occc32)o1	·	·	·	101.4	·	·	101.9	103.0	102.5
COc1ccc(NC(=O)CSCC(=O)Nc2ccc(S(=O)(=O)N3CCOCC3)cc2)cc1	–	·	–	–	–	–	·	·	·
FC(F)Sc1ccc(NC(=S)NCC2CCCCC2)cc1	–	–	–	12.7	–	–	–	–	–
O=Nc1nc2ncccn2c1-c1ccccc1	·	·	·	14.8	·	–	–	–	95.0
CN(CC(=O)Nc1cccc(F)c1)C(=O)CC1CCCCC1	–	·	–	11.3	–	–	–	–	–
Nc1ncn(C2CC(O)C(CO)O2)c(=O)n1 (stereo unspecified)	·	·	–	·	·	·	·	·	·
O=C(CN1CCOCC1)NN=Cc1ccc([N+](=O)[O-])o1	·	·	·	17.4	·	·	–	–	53.8
c1nc(SSc2ncnc3nc[nH]c23)c2[nH]cnc2n1	·	·	·	24.2	·	–	58.0	57.8	75.0
Cc1cccc(Nc2nnc(SCc3cn4ccsc4n3)s2)c1	–	–	–	16.6	–	–	–	–	–
O=C(Nc1cccc(F)c1)Nc1cccc(Cl)c1	–	–	0.412	14.3	–	–	13.3	–	–
CO[C@H]1C=CO[C@@]2(C)Oc3c(C)c(O)c4c(O)c(c(C=NN5CCN(C)CC5)c(O)c4c3C2=O)NC(=O)C(C)=CC=C[C@H](C)[C@H](O)[C@@H](C)[C@@H](O)[C@@H](C)[C@H](OC(C)=O)[C@@H]1C	41.6	–	·	76.4	48.7	75.0	78.2	90.1	92.8
CN(C)CCOc1ccc(-c2c(-c3ccsc3)sc3ccccc23)cc1	–	·	·	–	–	–	·	·	·
CN(C)c1ccc(NC(=O)Cn2cc3c(n2)CCCC3)cc1	–	–	–	12.8	–	–	–	–	–
SMILES	E coli growth-1	pCIP destab	E coli growth-2	phage Ecoli inh	AddAB inh	Tat transport	RecBCD conf	Ecoli viability	AddAB counter
CCN(CC)CCCn1c(=S)[nH]c2ncccc2c1=O	–	–	–	–	–	–	·	·	·
Cc1ccccc1Cn1c(CN2CCN(C(=O)c3ccco3)CC2)nc2c1c(=O)n(C)c(=O)n2C	–	–	–	97.0	–	–	–	–	–
COc1ccccc1N(CC(=O)NC1CCCC1)C(=O)CCCC(=O)Nc1ccccn1	·	–	–	–	·	–	·	·	·
CCOc1cccc(C=NNC(=O)C(=O)Nc2cccc(C(F)(F)F)c2)c1O	·	·	·	17.5	·	·	11.5	–	–
CC1CCCC(NC(=O)c2ccc3c(c2)OCO3)C1C (stereo unspecified)	–	·	–	–	–	–	·	·	·
S=C(NCC1CCCCC1)Nc1ccc(Oc2ccccc2)cc1	–	–	–	–	–	–	·	·	·
Cc1[nH]nc(C(=O)NN=Cc2ccccc2Cl)c1N=NN(C)C	·	·	·	14.0	·	–	–	–	41.5
O=C(NN=Cc1ccccc1Cl)c1n[nH]c2c1CCCC2	·	·	–	·	·	·	·	·	·
COc1ccccc1NC(=S)NN=C(C)c1ccccn1	·	·	·	17.1	·	–	13.5	–	–
C[C@@H]1CN([C@H](C)CO)S(=O)(=O)c2ccc(Br)cc2O[C@H]1CN(C)C(=O)Nc1ccccc1	·	·	·	–	·	·	·	·	·
CCCNC(=O)c1nc(C)c(C)nc1C(=O)Nc1cccc(Cl)c1	–	–	–	67.1	–	–	–	–	–
CC[C@@H](NC(=O)Cn1cc(C)c(=O)[nH]c1=O)c1ccccc1	·	·	·	–	·	–	·	·	·
Nc1nc(=O)n(C2CC(O)C(CO)O2)cc1F (stereo unspecified)	·	·	·	86.9	·	?	78.3	77.5	89.7
O=C(CSc1n[nH]c(-c2ccncc2)n1)Nc1ccccc1	–	–	–	–	–	–	·	·	·
O=C(NNC1=C(C(=O)C(F)(F)F)CCC1)c1cccnc1	–	–	–	–	–	–	·	·	·
CC(=NNC(=S)Nc1cccc(C)c1)c1ccccn1	·	·	·	13.8	·	–	16.4	–	–
COC(=O)C1=C(C)N(C)C(=NCc2cccc(C(F)(F)F)c2)NC1c1cccc(Cl)c1 (stereo unspecified)	·	·	·	–	·	·	·	·	·
Cc1ccc(C(=O)CC(=O)COc2ccc(Cl)cc2C)cc1	–	–	–	12.4	–	–	–	–	–
Nc1nc(N)c2c(ccc3c2ccn3Cc2cccc([N+](=O)[O-])c2)n1	·	·	·	100.2	·	·	102.9	103.1	102.5
O=C1c2ccccc2C(=O)c2c(O)c(O)cc(O)c21	15.3	·	–	12.3	–	–	–	–	–
O=C1CC(c2ccc(S(=O)(=O)NC3CC3)cc2)CN1 (stereo unspecified)	–	–	–	–	–	–	·	·	·
CC1(C)OC(=O)C(=NNc2ccc(C(=O)O)cc2)C(=O)O1	–	–	–	–	–	–	·	·	·
CC(=O)Nc1ccc(C(=O)CN2C(=O)NC3(CCCCCC3)C2=O)c(F)c1	–	·	–	–	–	–	·	·	·
CC(C)CCNC(=S)Nc1ccc([N+](=O)[O-])cc1	–	–	–	–	–	–	·	·	·
FC(F)Sc1ccc(NC(=S)NC2CCCCC2)cc1	–	–	–	12.3	–	–	–	–	–
